The whole screen tested about 220,000 compounds, of which about 16,000 (7.3%) were called active. Roughly 25% stayed inconclusive and do not appear here. The full list was thinned out, with actives kept by preference. A number with no mark means an inactive call. The call rests on the fitted dose curve; in most records, active means well fitted inhibition curve with a large enough effect (not every such curve was filed as active); inconclusive means small, poorly fitted or top-dose-only effect, or another doubt; inactive means no such curve, though single readings can be large or run the other way.
Molecular target: Aldehyde dehydrogenase 1A1 (Homo sapiens) (UniProt P00352)
Assay: qHTS Assay for Inhibitors of Aldehyde Dehydrogenase 1 (ALDH1A1);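 on activity, negative = inhibition: plate controls were no enzyme wells and a reference inhibitor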
Conditions: Purified ALDH1A1, NADH fluorescence, propionaldehyde substrate; series mostly up to 75.3 µM; activity, negative = inhibition: at the top concentration
Potency means the concentration at half of the fitted maximal effect.

Chain of Aldehyde dehydrogenase 1A1 (Homo sapiens) (P00352 whole entry, looked up): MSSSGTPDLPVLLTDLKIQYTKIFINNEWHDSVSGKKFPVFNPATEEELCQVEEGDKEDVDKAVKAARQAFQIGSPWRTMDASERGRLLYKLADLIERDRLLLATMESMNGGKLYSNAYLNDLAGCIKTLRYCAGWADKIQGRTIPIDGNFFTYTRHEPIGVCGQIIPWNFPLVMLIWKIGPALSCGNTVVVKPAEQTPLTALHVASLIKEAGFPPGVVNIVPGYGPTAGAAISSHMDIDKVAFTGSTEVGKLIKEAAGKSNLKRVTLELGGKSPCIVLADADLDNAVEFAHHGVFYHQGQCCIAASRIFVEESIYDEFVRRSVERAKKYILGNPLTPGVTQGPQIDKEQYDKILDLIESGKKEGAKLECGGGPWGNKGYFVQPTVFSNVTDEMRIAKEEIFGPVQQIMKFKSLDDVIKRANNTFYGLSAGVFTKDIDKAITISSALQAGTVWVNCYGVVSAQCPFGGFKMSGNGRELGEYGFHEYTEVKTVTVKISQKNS

SMILES | activity, negative = inhibition [%] | Potency
Cc1ccnc(NC(=O)Cn2ccc([N+](=O)[O-])n2)c1 | 11.9 | 
Cc1cc(C=O)c(C)n1-c1ccc(NC2CCCCC2)c([N+](=O)[O-])c1 |  | 5.62 µM (active)
COc1ccccc1-n1ccnc1SCC(=O)NC(C)(C)C | 3.5 | 
CC(=O)COc1ccc2c(-c3ccccc3)cc(=O)oc2c1 |  | 6.31 µM (active)
NC(=O)N1CCc2ccccc21 | -0.487 | 
Cc1cc(C(F)(F)F)c(C#N)c(SCC(=O)NC2CC2)n1 | 10.4 | 
O=C(N/N=C/c1sc(N2CCCCC2)nc1-c1cccs1)c1cccnc1 |  | 31.6 µM (active)
O=C(Nc1ccon1)c1sc2ccccc2c1Cl | -0.693 | 
Cc1cccc(NC(=S)N2CCC(O)CC2)c1C | -11 | 
CN(C)S(=O)(=O)c1cc(NC(=O)CN2C(=O)NC3(CCCc4ccccc43)C2=O)ccc1Cl (centres undefined) |  | 12.6 µM (active)
Cc1cc(C)cc(OCC(=O)Nc2ccc(S(=O)(=O)Nc3ccccn3)cc2)c1 | -1.38 | 
Cn1c(CNc2nc(-c3ccccc3)cs2)nnc1SCC(=O)c1ccccc1 | -7.61 | 
Cc1ccc(CN(C)CC(=O)Nc2cccc([N+](=O)[O-])c2)o1 | -12.7 | 
Cc1c(C(N)=O)sc2ncn(CCOc3ccccc3)c(=O)c12 | -1.68 | 
CC(=O)NC1(c2ccc(F)cc2)CCN(C(=O)c2c(F)cccc2F)CC1 | 3.13 | 
Cc1nn(Cc2ccccc2)c2c1C(c1ccccc1)C(C#N)=C(N)O2 (centres undefined) |  | 7.08 µM (active)
C/C=C/C=C/C(=O)OCC(=O)Nc1ccc(Cl)cc1 | -2.76 | 
CCOC(=O)c1ccc(NC(=O)CSc2ncccn2)cc1 | -10.2 | 
CC(=O)Nc1ccc(C(=O)OCC(=O)Nc2ccc([N+](=O)[O-])cc2C(F)(F)F)cc1 | -0.0444 | 
Cc1ccc(Nc2c(F)c(F)c(F)c(F)c2C(=O)O)c(C)c1 | 1.05 | 
O=C(CCS(=O)(=O)Cc1ccccc1)Nc1ccc2c(c1)OCCO2 | -10.7 | 
Cc1ccccc1C(=O)OC1OC(=O)C(Cl)=C1Nc1ccccc1 (centres undefined) | -17.1 | 

SMILES | activity, negative = inhibition [%] | Potency
O=C(c1csnn1)N1CCC[C@@]2(CCN(Cc3nccs3)C2)C1 | 0.162 | 
CSc1ccc(/C=N/N2CCN(Cc3ccccc3Cl)CC2)cc1 | 3.55 | 
Cc1ccnc(SCCn2c(Br)nc3c2c(=O)[nH]c(=O)n3C)n1 | 4.65 | 
CC(=O)c1c(C)[nH]c(C(=O)NCc2ccc(C)cc2)c1C | -5.82 | 
CC(C)OCCCNC(=O)c1cc(Sc2ccc(F)cc2)nc2ccccc12 | -5.97 | 
Cc1cccc(NC(=S)Nc2ccc(Br)cc2)c1 | -3.49 | 
Cc1ccc(-c2cn(S(=O)(=O)c3cccc([N+](=O)[O-])c3)nc2N)cc1 | 4.26 | 
O=C(Nc1ccccc1C(F)(F)F)N1CCCC1c1cccnc1 (centres undefined) | 1.15 | 
CCN(CC)C(=O)c1sc(NC(=O)c2ccco2)c(C#N)c1C | 2.09 | 
O=c1c2ccccc2oc2nc3n(c(=O)c12)CCCS3 |  | 25.1 µM (active)
CCn1c(COc2ccc(OC)cc2)nnc1SCC(=O)Nc1cc(OC)ccc1OC | -3.3 | 
NNC(=O)C1CCCn2c1nc1sc3c(c1c2=O)CCCC3 (centres undefined) |  | 12.6 µM (active)
COc1cc(C(=O)N[C@@H](C)C(=O)NCc2ccco2)cc(OC)c1OC | 4.16 | 
COc1ccccc1N(C)S(=O)(=O)c1ccc(Cl)c(C(=O)N2CCC(C(N)=O)CC2)c1 | 3.35 | 
CCN(CC)P(=O)(/C(Cl)=C\Nc1c(C)n(C)n(-c2ccccc2)c1=O)N(CC)CC |  | 17.8 µM (active)
Cc1cccc(NC(=O)Nc2nnc(-c3ccccc3)o2)c1 | 6.3 | 
COc1ccc2c(CC(=O)OCC(=O)NC(N)=O)coc2c1 | -5.14 | 
Cc1cc(C(=O)NNC(=O)CCC2CCCCC2)c(C)o1 | -3.14 | 
COc1ccc(Br)cc1C(=O)NC(=S)Nc1cc(-c2nc3ccccc3[nH]2)ccc1C |  | 12.6 µM (active)
CC(C)(C)NC(=O)C(=O)NN=C1CCCCCCC1 | 6.41 | 
COc1cc(OC)nc(NC(=O)CCl)n1 | 3.91 | 
O=C1CCCC(O)=C1N=Nc1ccc2ncsc2c1 |  | 25.1 µM (active)

SMILES | activity, negative = inhibition [%] | Potency
CC1CCN(c2nc3c(c(=O)[nH]c(=O)n3C)n2CCCc2ccccc2)CC1 |  | 31.6 µM (active)
CC(C)(C)OC(=O)NCCCC1=CC2=CC(=O)C(C)(OC(=O)c3ccco3)C(=O)C2=CO1 (centres undefined) | -5.63 | 
O=C(NCc1ccco1)c1ccc(Cn2c(=O)c3sccc3n(Cc3ccc(F)cc3)c2=O)cc1 | 7.09 | 
Oc1ccccc1C=NC1CCCCC1N=Cc1ccccc1O (centres undefined) | 11 | 
CC(=O)Nc1ccc(NC(=O)COc2ccc(S(=O)(=O)NC(C)c3ccccc3)cc2)cc1 (centres undefined) | 7.35 | 
CCn1c2ccccc2c2cc(NC(=O)CNC)ccc21 |  | 25.1 µM (active)
CCO[C@@H]1OC(C(=O)N2CCOCC2)=C[C@H](C)[C@H]1CCCO | 2.13 | 
O=C(CCN1CCN(c2ccccc2)CC1)NNC(=S)Nc1ccccc1 | -6.58 | 
Cn1c(=O)[nH]c(=O)c2c1nc(Br)n2CCCCSc1nc2ccccc2o1 | -7.93 | 
COC(=O)c1cccc([N+](=O)[O-])c1CS(=O)(=O)c1ccc(C)cc1 | -4.92 | 
Cc1ccc2cc(C)c(N3CCC(C)CC3)nc2c1 | 2.97 | 
O=C(Nc1nnc(Cc2ccc(Cl)cc2)s1)c1cccnc1 | -0.189 | 
CN(C(=O)COc1ncnc2c1cnn2-c1ccccc1)C1CCCCC1 | -9.75 | 
CCCS(=O)(=O)N1CCC(CCOc2ccccc2)(C(=O)OCC)CC1 | -8.63 | 
COc1ccc(/C=C2\SC(=S)N(CC(=O)NNC(=O)c3ccncc3)C2=O)cc1 | 0.464 | 
CCCCC/C=C\C/C=C\CCCCCCCCCC(=O)NCC(=O)O | 10.8 | 
Cc1cc(C(=O)NNS(=O)(=O)c2ccccc2C(F)(F)F)nn1C(C)(C)C | -6.99 | 
CCCc1cc(-c2n[nH]c(=S)n2Cc2ccccc2)cs1 |  | 7.94 µM (active)
Cc1ccc(NC(=O)c2ccc(Oc3ncccn3)cc2)cc1 | 4.07 | 
COc1ccc(OC)c(-n2c(=S)[nH]c3cc(C(=O)N4CCCCC4)ccc3c2=O)c1 | -1.79 | 
COc1ccc(OCC(=O)Nc2ccc(N3CCC(C)CC3)cc2)cc1 | 9.23 | 
COc1cccc(OCCCN2CCCCCC2)c1 |  | 14.1 µM (active)

SMILES | activity, negative = inhibition [%] | Potency
Cc1nn(Cc2ccc(Cl)cc2)c(Cl)c1/C=N/NC(=O)c1cccnc1 | 1.63 | 
CCN(CC)S(=O)(=O)c1ccc(OC(C)C)c(N)c1 | -3.6 | 
COCCNC(=O)NC(=O)COC(=O)C1(c2ccc(Cl)cc2)CC1 | 5.24 | 
CCOc1ccccc1Nc1ccc(C(=O)O)cc1[N+](=O)[O-] | 4.42 | 
S=C(NNC(=S)NC1CC2CCC1C2)NC1CC2C=CC1C2 (centres undefined) |  | 20 µM (active)
Cc1cc(C)cc(OCC(=O)NNC(=O)CCN2C(=O)c3ccccc3C2=O)c1 | -8.44 | 
O=C(COC(=O)c1ccc(Cl)nc1)NCc1cccs1 |  | 8.91 µM (active)
CCCOC(=O)c1ccc(N2C(=O)c3ccccc3C2=O)cc1 | 1.75 | 
Cc1ccccc1C1CC(c2cccs2)=NN1S(C)(=O)=O (centres undefined) | -3.89 | 
COc1cccc(CNC(=O)CCC2CCCN(C(=O)c3cc(C)[nH]n3)C2)c1 (centres undefined) | -5.25 | 
COc1ccc(NC(=O)COC(=O)CNC(=O)C2CCCCC2)cc1 | 9.02 | 
CN(C)/C=C(/C(=O)c1ccccc1)S(=O)(=O)c1ccc(Cl)cc1 | -1.39 | 
O=C(CSc1ncn[nH]1)NCc1ccc2c(c1)OCO2 | 5.55 | 
C=CCn1c(=S)sc2c(=O)[nH]c(C)nc21 | -7.18 | 
COc1cc2[nH]c(=S)n(Cc3ccc(F)cc3)c(=O)c2cc1OC | 6.91 | 
S=C(NCc1cccnc1)Nc1ccc(Cl)cc1Cl | -4.79 | 
O=C(Nc1ccc2c(c1)OCO2)c1sc2cc(Cl)ccc2c1Cl | 1.01 | 
Cc1cc(C)nc(NC(=O)/C=C/c2ccc(Cl)cc2)n1 | -2.35 | 
COC(=O)/C(=C1\Oc2ccc(C(C)(C)C)cc2S1)C(F)(F)F | 0.549 | 
CCCOC1CCCN(Cc2cn(C)nc2-c2ccccc2F)C1 (centres undefined) | -2.39 | 
CCN(CCn1cccn1)Cc1nc(-c2ccc(C(=O)OC)cc2)no1 | 5.91 | 
COc1ccc(CCNC(=O)Cn2c(=O)n(CC3CCCO3)c(=O)c3ccccc32)cc1OC (centres undefined) | 0.6 | 

SMILES | activity, negative = inhibition [%] | Potency
COCCNC(=O)/C(C#N)=C/c1cccc(OCc2ccccc2)c1 | -8.15 | 
CCC(C)(C)n1nnnc1C(c1cccs1)N1CCN(Cc2ccccc2)CC1 (centres undefined) |  | inactive
CC(C)CN1CCNC(=O)C1CC(=O)N(C)CC1CCOCC1 (centres undefined) | -15.6 | 
Cc1nc(N)[nH]c(=O)c1Oc1cccc(C(F)(F)F)c1 | 11.3 | 
Cc1ccnc(-n2sc3ccccc3c2=O)n1 |  | 1.26 µM (active)
Cc1cc(C)n(-c2nnc(N3CCN(c4ccccc4)CC3)nn2)n1 | 4.54 | 
CC(C)(C)NC(=O)CN(C(=O)c1ccc(Cl)nc1)c1cccc2ccccc12 | 12.2 | 
CCC(c1nnnn1Cc1ccco1)N(CCc1ccccc1)Cc1cc2ccc(OC)cc2[nH]c1=O (centres undefined) |  | 10 µM (active)
CC(C)(C)c1cc(CN2CCN(CCC#N)CC2)cc(C(C)(C)C)c1O |  | 7.08 µM (active)
COc1ccc(Br)c2c1C(=O)CC2 | 2.29 | 
CN1CCN(S(=O)(=O)c2cccc(C(=O)O)c2)CC1 | 5.17 | 
O=C(CCCN1C(=O)CCC1=O)Nc1ccc(Cl)c(C(F)(F)F)c1 | -6.6 | 
CCOC(=O)c1csc(NC(=O)Nc2cccc(OC)c2)n1 | -7.94 | 
CCOc1ccc(-c2n[nH]c(C)c2-c2ccccn2)c(O)c1 | 4.95 | 
COc1ccc(C2CC(c3cccs3)=NN2C(=O)CSc2nncs2)cc1OC (centres undefined) | -3.31 | 
Cc1nnsc1C(=O)Nc1cccc(Cl)c1C | 3.33 | 
COc1ccc(-c2nc(CN3CCN(c4ncccn4)CC3)c(C)o2)cc1C | 7.29 | 
CC(=O)Nc1ccc(CN2CCN(Cc3ccc(F)c(F)c3)C(CCO)C2)cc1 (centres undefined) | -9.5 | 
CCOC(=O)C1(CCOc2ccccc2)CCN(C(=O)c2cncs2)CC1 | -4.17 | 
CCCCN1C(=O)/C(=C(/C#N)C(N)=O)c2ccccc21 |  | 7.08 µM (active)
CCc1nnc(NS(=O)(=O)c2ccc(NC(=S)NC(=O)c3cccs3)cc2)s1 |  | 25.1 µM (active)

From PubChem BioAssay AID1030 (National Center for Advancing Translational Sciences (NCATS), 2008)
